The nature of experiment [1]: qHTS drug screen for cell cycle checkpoint inhibitors in PARPi-resistant BRCA-mutant ovarian cancer cell lines. (AID 1963452; calls by dose curve). Conditions: PEO1/OlaR viability, CellTiter-Glo luminescence, 96 h; for Z-AUC: stronger effect = lower value. Summed up:
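PEO1, PEO4 and PEO1/OlaR ovarian cancer cells, 600 per well, exposed 96 h at 37C to a dilution series. Viability read by CellTiter-Glo luminescence, normalized to DMSO and empty wells; activity summarized as Z-AUC.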

Experiment [2] is described as follows: qHTS for identification of novel therapeutic agents for treatment of microphthalmiaassociated transcription factor (MiT) renal cell carcinoma (RCC) (AID 1963991; calls by dose curve). Conditions: CellTiter-Glo, 48 h; for Potency: active = Z-AUC below -0.8 in all three lines; for z-score: stronger effect = lower value. The essentials:
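Three TFE3-fusion RCC lines (UOK109, UOK124, UOK145), 500 cells/well in complete medium, were treated with MIPE 4.0 compounds for 48 hours at 37 C. Viability was by CellTiter-Glo luminescence, normalized to DMSO (100%) and empty wells (0%); curves fitted over 11 concentrations.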
(In general: Quantitative high-throughput screening tests each substance at several concentrations.)

Experiment [3] is described as follows: qHTS profiling for inhibitors of Plasmodium falciparum proliferation (AID 504749). Also: nearly all actives have a fitted effect of over 60% in size.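 As to activity, negative = inhibition: 0% = DMSO vehicle and full inhibition = artemisinin control.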 The note with it: P. falciparum in erythrocytes, SYBR Green DNA, 72 h. The essentials:
(§1)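 SYBR Green fluorescence (ex 485 nm, em 535 nm) reports parasite DNA after 72 h compound exposure of infected red cells at 0.3% parasitemia, 2.5% hematocrit; signal normalized to 0.29 uM artemisinin and vehicle wells.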

For experiment [4], the system named is 3D7. The experiment is described as above. Conditions: P. falciparum in erythrocytes, SYBR Green DNA, 72 h; series mostly up to 28.7 µM. The essentials: as §1
The subject of experiment [5] is 7G8. Described as above. The note with it: P. falciparum in erythrocytes, SYBR Green DNA, 72 h; series mostly up to 28.7 µM. Summed up:
as §1

Experiment [6] deals with AA1029. Described as above. Conditions: P. falciparum in erythrocytes, SYBR Green DNA, 72 h; series mostly up to 28.7 µM. Summed up:
as §1

Experiment [7] relates to AS120. The description is as above. Conditions: P. falciparum in erythrocytes, SYBR Green DNA, 72 h; series mostly up to 28.7 µM. The essentials:
as §1

Experiment [8] deals with ATS189. The description is as above. The note with it: P. falciparum in erythrocytes, SYBR Green DNA, 72 h; series mostly up to 28.7 µM. Summed up:
as §1

Experiment [9] has as its system ATS95. The description is as above. Conditions: P. falciparum in erythrocytes, SYBR Green DNA, 72 h; series mostly up to 28.7 µM. The essentials:
as §1

The subject of experiment [10] is C2A. Described as above. The note with it: P. falciparum in erythrocytes, SYBR Green DNA, 72 h; series mostly up to 28.7 µM. Summed up: as §1
Experiment [11] has as its system CP185. Described as above. The note with it: P. falciparum in erythrocytes, SYBR Green DNA, 72 h; series mostly up to 28.7 µM. The essentials:
as §1

In experiment [12] the test system is CP191. Described as above. The note with it: P. falciparum in erythrocytes, SYBR Green DNA, 72 h; series mostly up to 28.7 µM. The essentials:
as §1

The subject of experiment [13] is CP192. The experiment is described as above. The note with it: P. falciparum in erythrocytes, SYBR Green DNA, 72 h; series mostly up to 28.7 µM. The essentials:
as §1

Experiment [14] has as its system CP194. The experiment is described as above. Conditions: P. falciparum in erythrocytes, SYBR Green DNA, 72 h; series mostly up to 28.7 µM. The essentials: as §1
For experiment [15], the system named is CP201. The experiment is described as above. Conditions: P. falciparum in erythrocytes, SYBR Green DNA, 72 h; series mostly up to 28.7 µM. The essentials: as §1
Experiment [16] relates to CP203. The experiment is described as above. Conditions: P. falciparum in erythrocytes, SYBR Green DNA, 72 h; series mostly up to 28.7 µM. Summed up: as §1
The test system of experiment [17] is CP211. The description is as above. Conditions: P. falciparum in erythrocytes, SYBR Green DNA, 72 h; series mostly up to 28.7 µM. The essentials: as §1
The test system of experiment [18] is CP217. The description is as above. The note with it: P. falciparum in erythrocytes, SYBR Green DNA, 72 h; series mostly up to 28.7 µM. The essentials:
as §1

Experiment [19] has as its system CP237. Described as above. Conditions: P. falciparum in erythrocytes, SYBR Green DNA, 72 h; series mostly up to 28.7 µM. Summed up:
as §1

Experiment [20] has as its system CP215. Described as above. Conditions: P. falciparum in erythrocytes, SYBR Green DNA, 72 h; series mostly up to 28.7 µM. Summed up: as §1
[21] abbreviates: measured here: PEO1 parental Z-AUC.
The mark [22] stands for this setting: TFE3-RCC UOK109 viability, measured here: UOK109 Z-AUC.
Where [23] appears, read: TFE3-RCC viability, measured here: UOK124 Z-AUC.
Where [24] appears, read: TFE3-RCC viability, measured here: UOK145 Z-AUC.

Results filed as inconclusive are left out. Active and inactive are the calls of the source. Unless noted, calls follow the shape of the dose curve; as a rule, active = well fitted inhibition curve with a large enough effect; inconclusive = small, poorly fitted or top-dose-only effect; inactive = flat fitted curve, though single readings scatter.

This note sets out measurements from PubChem BioAssay (NCATS).
Potency is read from the fitted curve at half-maximal effect.

Regarding `C=CC(=O)Nc1cc2c(Nc3ccc(F)c(Cl)c3)ncnc2cc1C#CC(C)(C)N1CCN(C)CC1`, the results for the Z-AUC in experiment [1], in experiment [1] (setting [21]) and in [1] (measured here: PEO4 Z-AUC) were -0.203 (inactive), -0.15 and -0.45, respectively. Also, the Potency in [2] (TFE3-RCC UOK109 viability) is 14800 nM (active). In addition, the results for the z-score in experiment [2] (setting [22]), in [2] (setting [23]) and in experiment [2] (setting [24]) were -2.39, -1.76 and -1.33, respectively.
Take `C=CC(=O)Nc1cccc(Oc2nc(Nc3ccc(N4CCN(C)CC4)cc3)ncc2Cl)c1`: the Z-AUC in [1] was -0.847 (inactive); in [1] (setting [21]), -0.559; in experiment [1] (measured here: PEO4 Z-AUC), -0.604. The Potency in [2] (TFE3-RCC UOK109 viability) was 833 nM (active). In addition, the z-score was -2.72 in [2] (setting [22]), -0.851 in experiment [2] (setting [23]) and -2.36 in [2] (setting [24]).
Turning to `CC=C1NC(=O)[C@H]2CSSCCC=C[C@H](CC(=O)N[C@H](C(C)C)C(=O)N2)OC(=O)[C@H](C(C)C)NC1=O`, the Potency in [2] (TFE3-RCC UOK109 viability) was 33.2 nM (active). In addition, the z-score in experiment [2] (setting [22]) is -2.23; in experiment [2] (setting [23]), -4.08; in experiment [2] (setting [24]), -2.33.
Regarding `Nc1ccc(S(=O)(=O)Nc2ncccn2)cc1`, the figures for the z-score in experiment [2] (setting [22]), in experiment [2] (setting [23]) and in experiment [2] (setting [24]) were -0.287, 0.624 and -0.336, respectively. Besides, in [3] (at 12.8 µM (top of the series), parasite line A), the activity, negative = inhibition was 8.9% (inactive). The Potency entry in experiment [4], in experiment [5], in [6], in experiment [7], in experiment [8] and in experiment [9] was “inactive” each time. Besides, the Potency entry in [10], in experiment [11], in experiment [12], in [13], in experiment [14] and in [15] was “inactive” in each case. The Potency result in [16], in experiment [17], in [18] and in experiment [19] was “inactive” throughout.
Consider `O=C1CCC[C@@H]2[C@H]3CCC[N+]4([O-])CCC[C@@H](CN12)[C@@H]34` (some centres not stated), for which the z-score in [2] (setting [22]) amounted to 0.308; in experiment [2] (setting [23]), 0.251; in [2] (setting [24]) it was 0.512.
On to `CC[C@H]1CN2CCc3cc(OC)c(OC)cc3[C@H]2C[C@@H]1C[C@@H]1NCCc2cc(OC)c(OC)cc21`, for which the Potency was 166 nM (active) in [2] (TFE3-RCC UOK109 viability); 316 nM (active) in experiment [3] (parasite line A); 282 nM (active) in experiment [3] (parasite line B); 224 nM (active) in experiment [4]; 126 nM (active) in experiment [5]; 316 nM (active) in experiment [6]. Moreover, the Potency is 316 nM (active) in experiment [7]; 708 nM (active) in experiment [8]; 282 nM (active) in experiment [9]; 224 nM (active) in experiment [10]; 316 nM (active) in experiment [11]; 536 nM (active) in experiment [13]. Also, the Potency in [14] is 601 nM (active); in [15], 675 nM (active); in [16] it was 379 nM (active); in experiment [17] it was 675 nM (active); in experiment [20], 536 nM (active); in [18], 708 nM (active). Further, the Potency in [19] was 126 nM (active). Moreover, the z-score in [2] (setting [22]) was -1.94; in experiment [2] (setting [23]), -1.32; in [2] (setting [24]), -3.58.
As to `CCc1c2c(nc3ccc(O)cc13)-c1cc3c(c(=O)n1C2)COC(=O)[C@]3(O)CC`, the Potency is 6.2 nM (active) in experiment [1] and 469 nM (active) in experiment [2] (TFE3-RCC UOK109 viability). For the same compound, the Z-AUC was -3.8 in experiment [1] (setting [21]) and -3.13 in experiment [1] (measured here: PEO4 Z-AUC). In addition, the z-score was -1.63 in experiment [2] (setting [22]), -2.08 in experiment [2] (setting [23]) and -2.56 in experiment [2] (setting [24]).
As to `Cc1ccc(NC(=O)C2(c3ccc4c(c3)OC(F)(F)O4)CC2)nc1-c1cccc(C(=O)O)c1`, the Z-AUC in experiment [1] is 0.456 (inactive); in experiment [1] (setting [21]), 0.813; in experiment [1] (measured here: PEO4 Z-AUC), 0.515. Moreover, the Potency in [2] (TFE3-RCC UOK109 viability) is 235 nM (active). Besides, the z-score is -2.27 in [2] (setting [22]), -1.92 in experiment [2] (setting [23]) and -1.79 in [2] (setting [24]).
